Source: PubChem
Most compounds without a hit are left out; they make up all but 3.1% or so of the library.
Bead autofluor = compound fluorescence in toxin protease inhibitor counterscreen; compound autofluorescence counterscreen, microsphere flow cytometry; hits give high values; fluorescence intensity (concentration not given with the values); actives 3.1% (n = 360,000); in the data active = fluorescence intensity above about 16000; inconclusive = no clear call, values can overlap the other calls
BoNT F protease = blocks Botulinum neurotoxin F light chain protease | inhibition, % at 10 µM | actives 0.22% (n = 360,000) | Multiplex microsphere protease cleavage assay, flow cytometry | AID 588497; in the data active = inhibition above about 35%, passing the limit was not always enough; inconclusive = no clear call, values can overlap the other calls; also: plate controls were buffer without enzyme for full effect and enzyme alone for no effect
Anthrax LF inh2 = inhibitors of Bacillus anthracis lethal factor protease; P15917; multiplex microsphere protease cleavage assay, LF; inhibition, % at 10 µM; actives 0.12% (n = 360,000); AID 588501; also: plate controls were buffer without enzyme for full effect and enzyme alone for no effect
SSB-PriA inh = blocks PriA binding to SSB C-terminal tail; AID 1272365; actives 0.6% (n = 430,000); AlphaScreen SSBct-PriA binding, biotinylated peptide; inhibition, % at 33 µM; in the data active = inhibition mostly above about 37%, no sharp cut-off; inactive = mostly below about 20%;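 also: plate controls were negative control peptide for no effect and reference peptide for full effect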
BoNT-A LC inh2 = inhibitors of Botulinum neurotoxin A light chain protease; multiplex microsphere protease substrate cleavage, flow cytometry; inhibition, % at 10 µM; actives 0.17% (n = 360,000); AID 588499; also: plate controls were buffer without enzyme for full effect and enzyme alone for no effect
* hit, by the source's call; ! = a repeat was not active. Rule as the data show it, unless noted: active = inhibition above about 30%; inconclusive = no clear call, values can overlap the other calls; inactive = below that.

`CNc1nc(-c2ccccn2)cs1` gave SSB-PriA inh 118*.
For COc1cc(S(=O)(=O)N2CCOCC2)ccc1NC(=O)COC(=O)CC12CC3CC(CC(C3)C1)C2 the results were Bead autofluor 24036*, BoNT F protease -6, Anthrax LF inh2 -3, SSB-PriA inh -12 and BoNT-A LC inh2 -2.
Screening O=C(COc1ccc(Cl)cc1)N(Cc1ccccc1)c1nc(-c2ccccc2)cs1 returned Bead autofluor 5339, BoNT F protease -19, Anthrax LF inh2 -2, SSB-PriA inh -2 and BoNT-A LC inh2 -1.
Screening CCN(CC)CCCN=Cc1c(O)n(CCc2ccc(OC)c(OC)c2)c(=O)[nH]c1=O returned Bead autofluor 21750*, BoNT F protease 0, Anthrax LF inh2 0, SSB-PriA inh -9 and BoNT-A LC inh2 inconclusive.
`O=C(NCCn1ccnc1-c1ncccn1)C1c2ccccc2Oc2ccccc21` gave SSB-PriA inh 53*.
For Cc1cc(C)c(C(=O)c2ccc(C(=O)NC(C)(C)C)cc2)c(C)c1 the results were Bead autofluor 11865, BoNT F protease -4, Anthrax LF inh2 -3, SSB-PriA inh -12 and BoNT-A LC inh2 0.
`Cc1sc2nc(SCC(=O)Nc3sccc3C#N)n(-c3ccccc3)c(=O)c2c1C` gave SSB-PriA inh -19.
For O=C(c1ccccc1Cl)N1CCN(CCN2C(=O)c3cccc4cccc(c34)C2=O)CC1 the results were SSB-PriA inh -5.
COc1ccccc1N1CCN(Cc2ccco2)CC1 was read as Bead autofluor 7355, BoNT F protease 11, Anthrax LF inh2 -3, SSB-PriA inh -9 and BoNT-A LC inh2 3.
Screening CN(/N=C/c1c[nH]c2ccccc12)c1cnn(-c2ccc(F)c(Cl)c2)c(=O)c1Cl returned Bead autofluor 20923*, BoNT F protease 0, Anthrax LF inh2 -4 and BoNT-A LC inh2 -1.
Screening CCn1c(SCc2nc3ccccc3[nH]2)nnc1-c1cccs1 returned Bead autofluor 21099*, BoNT F protease 10, Anthrax LF inh2 -2, SSB-PriA inh 0 and BoNT-A LC inh2 inconclusive.
CCc1c(C)nc2n(c1=O)C[C@H](C(=O)Nc1ccc(C(=O)OC)cc1)CS2 was read as SSB-PriA inh -9.
Screening COCCSc1nc2c(c(C(F)(F)F)c1C#N)CCCC2 returned SSB-PriA inh -74.
For COC(=O)c1c(C)n(Cc2ccco2)c2ccc(O)cc12 the results were Bead autofluor 24915*, BoNT F protease -9, Anthrax LF inh2 -2, SSB-PriA inh 15 and BoNT-A LC inh2 -8.
For CC(=O)Nc1cccc(Oc2cnc3ccccc3n2)c1 the results were Bead autofluor 18766*, BoNT F protease 2, Anthrax LF inh2 -16, SSB-PriA inh -22 and BoNT-A LC inh2 3.
For CN(Cc1ccccc1)S(=O)(=O)c1ccc(Br)c(C(=O)O)c1 the results were SSB-PriA inh -17.
For CCC(C)n1c(=O)c2sccc2n2c(CCCC(=O)N3CCC(C(N)=O)CC3)nnc12 (stereo unspecified) the results were Bead autofluor 5387, BoNT F protease -8, Anthrax LF inh2 -4, SSB-PriA inh 43* and BoNT-A LC inh2 -1.
CCOC(=O)C1CCCN(CC(O)COc2ccccc2)C1 (stereo unspecified) was read as SSB-PriA inh -18.
For O=S1(=O)CCC(NS(=O)(=O)/C=C/c2ccccc2)C1 (stereo unspecified) the results were Bead autofluor 22642*, BoNT F protease 0, Anthrax LF inh2 0, SSB-PriA inh 0 and BoNT-A LC inh2 1.
For CN1CCN(C(=O)c2ccc3ccccc3c2)CC1 the results were Bead autofluor 23924*, BoNT F protease 3, Anthrax LF inh2 1, SSB-PriA inh -15 and BoNT-A LC inh2 0.
For O=C(CSc1cccc2cccnc12)Nc1cccc(C(F)(F)F)c1 the results were SSB-PriA inh 126*.
Screening COC(=O)N/N=C/c1cc(C)n(-c2ccc(Br)cc2)c1C returned Bead autofluor 4534, BoNT F protease inconclusive, Anthrax LF inh2 31*, SSB-PriA inh inactive and BoNT-A LC inh2 -2.
For COC(=O)c1ccc(OCC2c3cc(OC)c(OC)cc3CCN2C(=O)c2ccco2)cc1 (stereo unspecified) the results were Bead autofluor 19776*, BoNT F protease 4, Anthrax LF inh2 -8, SSB-PriA inh -11 and BoNT-A LC inh2 3.
O=C(Nc1ccc2c(c1)N(C(=O)c1ccco1)CC2)c1cc2ccccc2oc1=O was read as SSB-PriA inh -9.
`C=CCCC(=O)N1CC[C@H](S(=O)(=O)c2ccccc2)C1` gave SSB-PriA inh -13.
Screening O=C(Cn1nc(N2CCCCC2)c2ccccc2c1=O)Nc1ccc(Cl)cc1 returned SSB-PriA inh 3.
Cn1cccc1C(CNC(=O)c1ccc(C(C)(C)C)cc1)N1CCCC1 (stereo unspecified) was read as SSB-PriA inh 9.
O=C1CN(C(=O)CSc2nncn2-c2ccccc2)c2ccccc2N1 was read as Bead autofluor 21221*, BoNT F protease -4, Anthrax LF inh2 -1, SSB-PriA inh -5 and BoNT-A LC inh2 -2.
`CCN1CCc2nc(NC(=O)c3ccc(Cl)s3)sc2C1` gave SSB-PriA inh 5.
`CCc1ccc(NC(=O)CSc2nnc(-c3cccn(CC)c3=O)n2C)cc1` gave SSB-PriA inh -10.
CCC(=O)NCc1ccc2c(c1)cc(C)n2C was read as SSB-PriA inh -6.
Screening Nc1nc(-c2ccccn2)nc2sccc12 returned SSB-PriA inh 126*.
Screening NCC(O)COc1ccc2c(c1)OCO2 (stereo unspecified) returned Bead autofluor 2674, BoNT F protease 8, Anthrax LF inh2 -2, SSB-PriA inh 46*! and BoNT-A LC inh2 0.
`Cc1ccc(NC(=O)CSCC#N)cc1` gave Bead autofluor 18468*, BoNT F protease -12, Anthrax LF inh2 -8, SSB-PriA inh -15 and BoNT-A LC inh2 inconclusive.
Screening O=C1C2CCCCN2C(=O)N1CCN1CCN(c2ccc([N+](=O)[O-])cc2)CC1 (stereo unspecified) returned Bead autofluor 2875, BoNT F protease -3, Anthrax LF inh2 5, SSB-PriA inh -9 and BoNT-A LC inh2 0.
N#Cc1nc(Cc2ccccc2)oc1N1CCCC1 was read as Bead autofluor 4134, BoNT F protease -9, Anthrax LF inh2 1, SSB-PriA inh -2 and BoNT-A LC inh2 3.
`O=S(=O)(O)c1cc(O)c2c(O)c(N=Nc3cc(Cl)ccc3O)c(S(=O)(=O)O)cc2c1` gave Bead autofluor 3218, BoNT F protease -26, Anthrax LF inh2 -17, SSB-PriA inh 58* and BoNT-A LC inh2 -8.
